Laboratory results taken from PubChem BioAssay.
Activity calls are given as the source filed them.

Tests used:
[1] = E. coli DRC41 culture turbidity changes, primary screen, E. coli filamentation inducer project, strain DRC41, OD650, 48 h (AID 1152);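 further: E. coli MC1000 strain DRC41 lacking acrAB efflux pump and sulA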; details: E. coli DRC41 (acrAB sulA), higher = more signal, called active from +8 up or from −8 down
[2] = small-molecule binders of probe aLefty1, primary screen, biochemical, small-molecule microarray, 635/667 nm fluorescence (AID 1153); details: higher = more signal;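 further: score merges spot fluorescence with signal-to-noise ratio from the scanned slide images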
[3] = PSAC antagonists in infected red cells, primary screen, cell-based, P. falciparum Indochina, OD700, 1 h (AID 1154); details: P. falciparum Indochina infected RBC osmotic lysis, higher = more signal, called active from +8 up or from −8 down
[4] = PSAC antagonists in infected red cells, primary screen, cell-based, P. falciparum Indochina, OD700, 2 h (AID 1155);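 further: lysis reports solute entry through the parasite surface anion channel PSAC; channel blockers reduce lysis of infected cells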; details: P. falciparum Indochina infected erythrocytes, osmotic lysis OD700; higher = more signal, called active from +8 up or from −8 down
[5] = osmotic lysis modulators in infected erythrocytes, primary screen, PSAC antagonist project, cell-based, P. falciparum Indochina, OD700, 3 h (AID 1156); details: higher = more signal, called active from +8 up or from −8 down
[6] = PSAC antagonists in infected red cells, primary screen, cell-based, P. falciparum Indochina, OD700, 18 h (AID 1157); details: P. falciparum Indochina infected erythrocytes, osmotic lysis OD700, 18 h; higher = more signal, called active from +8 up or from −8 down
[7] = modulators of S6 phosphorylation in cells, primary screen, cell-based, A549, cytoblot, luminescence, serum-stimulated (AID 1158); details: A549 phospho-S6 cytoblot, 5 h, higher = more signal;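 further: serum-stimulated A549 lung adenocarcinoma cells; signal is phosphorylated S6 detected by cytoblot immunostaining with HRP secondary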
[8] = molecular target: NADPH oxidase 2 (Homo sapiens) (UniProt P04839); assay: NOX2-dependent H2O2 signal modulators, primary screen, NOX inhibitor project, cell-based, HEK293-NOX2, PMA-stimulated, Amplex Red fluorescence (AID 1159); details: 45 min, higher = more signal, called active from +8 up or from −8 down; further: test concentration not given here
Sequence of NADPH oxidase 2 (Homo sapiens) (P04839 whole entry, looked up): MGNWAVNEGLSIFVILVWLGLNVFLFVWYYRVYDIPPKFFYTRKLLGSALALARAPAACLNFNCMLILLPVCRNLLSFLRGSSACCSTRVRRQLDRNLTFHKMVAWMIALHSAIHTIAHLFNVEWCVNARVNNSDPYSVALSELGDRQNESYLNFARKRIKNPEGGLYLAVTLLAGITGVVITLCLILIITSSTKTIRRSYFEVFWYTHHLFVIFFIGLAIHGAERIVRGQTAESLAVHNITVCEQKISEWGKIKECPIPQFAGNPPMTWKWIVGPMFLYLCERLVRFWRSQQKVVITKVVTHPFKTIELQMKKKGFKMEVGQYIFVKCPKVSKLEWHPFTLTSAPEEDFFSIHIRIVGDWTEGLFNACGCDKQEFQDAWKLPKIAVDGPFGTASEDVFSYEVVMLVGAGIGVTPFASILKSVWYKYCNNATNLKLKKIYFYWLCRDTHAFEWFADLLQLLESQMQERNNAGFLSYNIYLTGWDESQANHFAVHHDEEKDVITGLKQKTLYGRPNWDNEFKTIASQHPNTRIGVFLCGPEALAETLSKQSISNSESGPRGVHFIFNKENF

[9] = molecular target: NADPH oxidase 4 (Homo sapiens) (UniProt Q9NPH5); assay: NOX4-dependent H2O2 signal modulators, primary screen, NOX inhibitor project, cell-based, HEK293-NOX4, tetracycline-induced, Amplex Red fluorescence (AID 1160); details: 45 min, higher = more signal, called active from +8 up or from −8 down
Sequence of NADPH oxidase 4 (Homo sapiens) (Q9NPH5 whole entry, looked up): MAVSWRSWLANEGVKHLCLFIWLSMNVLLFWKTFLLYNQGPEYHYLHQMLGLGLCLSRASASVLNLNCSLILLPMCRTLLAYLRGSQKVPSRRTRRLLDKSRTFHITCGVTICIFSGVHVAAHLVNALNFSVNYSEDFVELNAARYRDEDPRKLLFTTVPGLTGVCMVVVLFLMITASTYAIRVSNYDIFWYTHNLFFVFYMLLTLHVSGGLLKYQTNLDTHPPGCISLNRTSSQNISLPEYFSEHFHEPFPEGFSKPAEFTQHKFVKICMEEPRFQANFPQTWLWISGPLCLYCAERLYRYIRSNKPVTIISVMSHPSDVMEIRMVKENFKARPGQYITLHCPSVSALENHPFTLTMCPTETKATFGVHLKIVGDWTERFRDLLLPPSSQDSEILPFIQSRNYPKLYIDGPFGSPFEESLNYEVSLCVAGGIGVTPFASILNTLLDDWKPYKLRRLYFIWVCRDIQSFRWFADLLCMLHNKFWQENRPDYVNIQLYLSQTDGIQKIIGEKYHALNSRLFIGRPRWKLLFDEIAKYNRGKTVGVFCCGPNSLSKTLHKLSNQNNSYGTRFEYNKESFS

[10] = molecular target: NADPH oxidase 5 (Homo sapiens) (UniProt Q96PH1); assay: NOX5-dependent H2O2 signal modulators, primary screen, NOX inhibitor project, cell-based, HEK293-NOX5, Amplex Red fluorescence (AID 1161); details: HEK293-NOX5, ionomycin, 45 min, higher = more signal
Sequence of NADPH oxidase 5 (Homo sapiens) (Q96PH1 whole entry, looked up): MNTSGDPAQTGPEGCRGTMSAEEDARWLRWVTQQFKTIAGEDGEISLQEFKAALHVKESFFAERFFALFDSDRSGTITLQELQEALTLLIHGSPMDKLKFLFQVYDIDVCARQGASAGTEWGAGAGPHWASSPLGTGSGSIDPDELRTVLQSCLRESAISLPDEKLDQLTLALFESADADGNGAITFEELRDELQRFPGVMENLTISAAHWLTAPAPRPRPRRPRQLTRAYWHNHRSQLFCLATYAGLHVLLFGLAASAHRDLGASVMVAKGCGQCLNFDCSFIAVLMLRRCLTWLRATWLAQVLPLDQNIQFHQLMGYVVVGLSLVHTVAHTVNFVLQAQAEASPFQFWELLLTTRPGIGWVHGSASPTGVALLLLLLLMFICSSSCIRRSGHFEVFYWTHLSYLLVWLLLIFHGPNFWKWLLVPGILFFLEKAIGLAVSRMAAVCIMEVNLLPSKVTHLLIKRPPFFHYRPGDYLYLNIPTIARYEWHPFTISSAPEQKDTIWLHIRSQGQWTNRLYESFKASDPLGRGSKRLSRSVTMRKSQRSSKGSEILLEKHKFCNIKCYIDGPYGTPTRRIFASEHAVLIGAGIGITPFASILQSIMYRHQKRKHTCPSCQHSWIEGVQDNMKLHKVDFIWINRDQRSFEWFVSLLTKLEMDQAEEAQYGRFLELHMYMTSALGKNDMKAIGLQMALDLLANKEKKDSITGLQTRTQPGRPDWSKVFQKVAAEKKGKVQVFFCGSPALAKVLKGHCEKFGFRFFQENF

[11] = A549 cell viability effects, profiling panel, calcein-AM fluorescence, 48 h, basal (AID 1162); details: higher = more signal; further: test concentration not given here
[12] = adipocyte viability effects, profiling panel, cell-based, 3T3-L1 adipocytes, calcein-AM fluorescence, 48 h, basal (AID 1163); details: 3T3-L1 adipocytes viability, higher = more signal; further: test concentration not given here
[13] = HepG2 cell viability effects, profiling panel, calcein-AM fluorescence, 48 h, basal (AID 1164); details: higher = more signal; further: test concentration not given here
[14] = MM1S cell viability effects, profiling panel, calcein-AM fluorescence, 48 h, basal (AID 1165); details: higher = more signal;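 further: viability of MM1S multiple myeloma cells under basal unstimulated conditions; test concentration not given here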
[15] = basal RPMI8226 viability, no added stimulus, profiling panel, cell-based, calcein-AM fluorescence, 48 h, PK04 Diversity Set (AID 1166); details: RPMI8226 myeloma viability, higher = more signal;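 further: cells grown under basal conditions without added stimulus; test concentration not given here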
[16] = basal HepG2 mitochondrial membrane potential changes, profiling panel, cell-based, JC-1 fluorescence, 24 h, 100 nL compound (AID 1167); details: higher = more signal; further: test concentration not given here
[17] = basal 3T3-L1 adipocyte mitochondrial potential changes, profiling panel, cell-based, JC-1 fluorescence, 3T3-L1 adipocytes, 24 h, 100 nL compound (AID 1168); details: JC-1 mitochondrial fluorescence, higher = more signal, called active from +8 up or from −8 down; further: test concentration not given here
[18] = basal RPMI8226 mitochondrial membrane potential changes, profiling panel, cell-based, JC-1 fluorescence, 24 h, 100 nL compound (AID 1169); details: RPMI8226 myeloma, JC-1 mitochondrial potential fluorescence, higher = more signal; further: test concentration not given here
[19] = basal MM1S mitochondrial membrane potential changes, profiling panel, cell-based, JC-1 fluorescence, 24 h, 100 nL compound (AID 1170); details: higher = more signal; further: test concentration not given here
[20] = A549 lung cancer cell viability effects, profiling panel, resazurin fluorescence, 24 h, PK04 Diversity Set (AID 1171); details: higher = more signal, called active from +8 up or from −8 down; further: test concentration not given here

| SMILES | z-score [1] | composite z-score [2] | z-score [3] | z-score [4] | z-score [5] | z-score [6] | z-score [7] | z-score [8] | z-score [9] | z-score [10] | z-score [11] | z-score [12] | z-score [13] | z-score [14] | z-score [15] | z-score [16] | z-score [17] | z-score [18] | z-score [19] | z-score [20] |
| --- | --- | --- | --- | --- | --- | --- | --- | --- | --- | --- | --- | --- | --- | --- | --- | --- | --- | --- | --- | --- |
| COc1ccc(CCNC(=O)[C@@]2(Sc3ccc(C)cc3)CC(=O)N(Cc3cc(C(F)(F)F)cc(C(F)(F)F)c3)[C@@H]2c2ccc(CO)cc2)cc1 | -0.601 (inactive) | 0.469 | 1.54 (inactive) | 0.518 (inactive) | 0.0927 (inactive) | -0.0392 (inactive) | 0.0684 | -0.626 (inactive) | 0.539 (inactive) | 1.02 | -0.147 | 0.7 | -0.29 | -0.305 | -0.24 | 0.016 | -0.563 (inactive) | 1.15 | -0.145 | 0.423 (inactive) |
| COCCOC(=O)N1C(=O)[C@@]2(c3cc(C#CC4=CCCCC4)ccc31)[C@H](c1ccc(OCCO)cc1)N1[C@H](c3ccccc3)[C@H](c3ccccc3)OC(=O)[C@H]1[C@@H]2C(=O)N1CCCCCCC1 | 3.39 (inactive) | 1.85 | 2.24 (inactive) | 0.742 (inactive) | 0.171 (inactive) | -0.521 (inactive) | 2.26 | 1.44 (inactive) | 0.639 (inactive) | 1.3 | 0.508 | 1.35 | 1.5 | 0.177 | -0.288 | -0.288 | -2.7 (inactive) | -1.19 | -1.21 | -2.16 (inactive) |
| O=C1c2ccccc2[C@@]2(Cc3ccccc3N(Cc3ccccc3)C2=O)[C@H](c2ccc(CO)cc2)N1Cc1ccccc1 | -0.757 (inactive) | -0.147 | -0.0384 (inactive) | 0.0732 (inactive) | 0.0046 (inactive) | -0.11 (inactive) | 0.244 | 0.0584 (inactive) | 0.572 (inactive) | -0.107 | -0.574 | -0.269 | -0.643 | 0.0744 | -0.851 | -0.0723 | -0.271 (inactive) | 0.167 | -0.353 | -0.381 (inactive) |
| CN(C)CCCNC(=O)[C@@]1(Cc2ccccc2I)c2ccccc2C(=O)N(Cc2ccccc2)[C@H]1c1ccc(CO)cc1 | -0.206 (inactive) | -0.729 | 1.88 (inactive) | 0.614 (inactive) | -1.26 (inactive) | 0.452 (inactive) | -0.5 | -8.23 (active) | -3.08 (inactive) | -1.71 | -2.02 | -0.826 | -3.4 | -3.73 | -3.31 | 0.601 | -0.354 (inactive) | -0.681 | -1.54 | -3.32 (inactive) |
| CCCCCCc1nc(-c2ccc(OC)nc2)cc2c1[Si](C(C)C)(C(C)C)OC2 | -0.45 (inactive) | -0.103 | 2.62 (inactive) | 0.0409 (inactive) | -0.484 (inactive) | -0.179 (inactive) | 0.366 | -4.66 (inactive) | -2.14 (inactive) | -4.22 | -0.848 | 0.608 | 0.238 | -2.15 | -3.11 | -1.91 | -0.191 (inactive) | -0.791 | -0.368 | 0.552 (inactive) |
